The panel holds about 79,000 compounds, 15% with a hit somewhere; the sample as a whole holds those more often. Activity calls are given as the source filed them. Cut-off read from the data, not from the text of the source: active = growth inhibition above about 70%; inactive = the rest.
How the values were obtained:
[1] = NCI Yeast Anticancer Drug Screen. Data for the mec2-1 strain (AID 157); settings: S. cerevisiae mec2-1 strain, hits give high values
Method in brief: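 Using mec2-1 yeast: add compound, measure growth, express inhibition versus vehicle-treated cultures.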

[2] = NCI Yeast Anticancer Drug Screen. Data for the rad14 strain (AID 159);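 note: 0% = growth of vehicle-treated control cultures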; settings: S. cerevisiae rad14 strain growth inhibition, hits give high values
Method in brief: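 A mutant yeast strain defective in DNA damage repair is treated with compound; inhibition of its growth is scored against untreated, vehicle-exposed cultures.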

[3] = NCI Yeast Anticancer Drug Screen. Data for the sgs1 mgt1 strain (AID 161);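 note: 0% = growth of cultures given vehicle only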; settings: S. cerevisiae sgs1 mgt1 strain, hits give high values
Method in brief: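 Yeast cells carrying a defined DNA-repair defect were exposed to test compounds. Growth inhibition was measured relative to vehicle-treated controls.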

[4] = NCI Yeast Anticancer Drug Screen. Data for the CLN2oe strain (AID 163);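 note: 0% = growth of vehicle-only control cultures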; settings: S. cerevisiae CLN2oe strain, hits give high values
Method in brief: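 Whole-cell yeast growth assay. A strain engineered for altered cell-cycle control received compound, and inhibition relative to vehicle-treated cultures was recorded.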

[5] = NCI Yeast Anticancer Drug Screen. Data for the cln2 rad14 strain (AID 165);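 note: 0% = growth equal to vehicle treated cultures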; settings: S. cerevisiae cln2 rad14 strain, hits give high values
Method in brief: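 Yeast strain cln2 rad14, bearing defects in cell cycle control and DNA repair, serves as the test system; values reflect growth inhibition compared with vehicle.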

[6] = NCI Yeast Anticancer Drug Screen. Data for the bub3 strain (AID 167); settings: S. cerevisiae bub3 mutant strain, hits give high values
Method in brief: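 Steps: expose the mutant yeast strain to compound; grow alongside vehicle-treated cultures; measure growth; express inhibition against the vehicle cultures.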

[7] = NCI Yeast Anticancer Drug Screen. Data for the wt2 strain (AID 169);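 note: 0% = growth of vehicle-treated yeast cultures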; settings: S. cerevisiae wt2 strain growth inhibition, hits give high values
Method in brief: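 Treated yeast vs. vehicle-treated yeast: growth inhibition determined.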

[8] = NCI Yeast Anticancer Drug Screen. Data for the mlh1 strain (AID 171);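 note: 0% = growth of vehicle-treated control cultures of the same strain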; settings: S. cerevisiae mlh1 strain growth inhibition, hits give high values
Method in brief: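 A yeast strain with a defined genetic lesion serves as the test organism. Cultures receive compound or vehicle, and growth is measured.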

[9] = NCI Yeast Anticancer Drug Screen. Data for the sgs1 strain (AID 173);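 note: 0% = growth of vehicle-only control cultures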; settings: S. cerevisiae sgs1 mutant, hits give high values
Method in brief: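 A genetically defined yeast mutant is incubated with the test compound, and its growth is compared to that of the same strain given vehicle.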

[10] = NCI Yeast Anticancer Drug Screen. Data for the mlh1 rad18 strain (AID 175); settings: S. cerevisiae mlh1 rad18 strain growth inhibition, hits give high values
Method in brief: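 Steps: expose repair-defective yeast to compound; measure growth; express inhibition against vehicle-treated controls.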

[11] = NCI Yeast Anticancer Drug Screen. Data for the rad18 strain (AID 177); settings: S. cerevisiae rad18 mutant growth inhibition, hits give high values
Method in brief: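 Measured value is growth inhibition of a yeast strain bearing a DNA repair alteration, referenced to vehicle-treated cells.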

[12] = NCI Yeast Anticancer Drug Screen. Data for the rad52 strain (AID 147);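 note: 0% = growth of vehicle-treated control cultures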; settings: S. cerevisiae rad52 mutant growth inhibition, hits give high values
Method in brief: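 Here a repair-compromised yeast strain receives each compound; its growth is then quantified and normalised to vehicle-only controls.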

[13] = NCI Yeast Anticancer Drug Screen. Data for the wt1 strain (AID 149);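 note: 0% = growth of vehicle-treated wt1 cultures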; settings: S. cerevisiae wt1 strain (SPY 50644) growth inhibition, hits give high values
Method in brief: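 Compounds are added to wt1 yeast cultures. Growth is then measured. Inhibition is expressed relative to vehicle-treated controls.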

[14] = NCI Yeast Anticancer Drug Screen. Data for the rad50EPP+ strain (AID 151);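 note: 0% = growth of vehicle-treated control cultures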; settings: S. cerevisiae rad50 mutant strain, hits give high values
Method in brief: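 Read-out is yeast growth inhibition relative to vehicle; cells used were the rad50EPP+ strain.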

[15] = NCI Yeast Anticancer Drug Screen. Data for the mgt1 strain (AID 153); settings: S. cerevisiae mgt1 mutant growth inhibition, hits give high values
Method in brief: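 Measured: inhibition of mgt1 yeast growth by compound, normalized to vehicle-treated cultures.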

[16] = NCI Yeast Anticancer Drug Screen. Data for the rad50 strain (AID 155);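 note: 0% = growth of vehicle-only cultures of the same strain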; settings: S. cerevisiae rad50 strain growth inhibition, hits give high values
Method in brief: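 Inhibition values express reduced yeast growth in compound-treated cultures relative to vehicle-treated controls.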

[17] = at 5.0 µM (retest, dose inferred, filed as 0.5)
[18] = at 50.0 µM (retest, dose inferred, filed as 5.0)

Measured: growth inhibition

CC1(Cl)CC(C)(/C=C/Cl)C(Cl)CC1Cl (stereo unspecified)
active: [10]; at 50.0 µM 79.4%
inactive: [1]; [17] 9% | [1]; at 11.0 µM 6% | [1]; at 33.0 µM 20% | [1]; [18] 7% | [1]; at 50.0 µM 19.1% | [1]; at 100.0 µM 46% | [2]; at 1.2 µM 4% | [2]; at 3.7 µM 1% | [2]; at 11.0 µM 5% | [2]; at 33.0 µM 16% | [2]; at 100.0 µM 48% | [3]; [17] 1% | [3]; [18] -17% | [3]; at 50.0 µM 51% | [4]; at 1.2 µM 3% | [4]; at 3.7 µM 5% | [4]; at 11.0 µM 8% | [4]; at 33.0 µM 23% | [4]; at 100.0 µM 49% | [5]; [17] 40% | [5]; [18] -20% | [5]; at 50.0 µM 45% | [6]; at 1.2 µM 2% | [6]; at 3.7 µM 0% | [6]; [17] -3% | [6]; at 11.0 µM 2% | [6]; at 33.0 µM 12% | [6]; [18] -8% | [6]; at 50.0 µM 15.4% | [6]; at 100.0 µM 31% | [7]; at 1.2 µM 0% | [7]; at 3.7 µM 1% | [7]; at 11.0 µM 3% | [7]; at 33.0 µM 16% | [7]; at 100.0 µM 50% | [8]; at 1.2 µM 2% | [8]; at 3.7 µM 1% | [8]; at 11.0 µM 4% | [8]; at 33.0 µM 14% | [8]; at 100.0 µM 41% | [9]; at 1.2 µM 4% | [9]; at 3.7 µM 2% | [9]; at 11.0 µM 2% | [9]; at 33.0 µM 28% | [9]; at 100.0 µM 64% | [10]; [17] 8% | [10]; [18] -23% | [11]; at 1.2 µM 5% | [11]; at 3.7 µM 5% | [11]; at 11.0 µM 12% | [11]; at 33.0 µM 30% | [11]; at 100.0 µM 48%

CCOC(=O)C1=C(C(=O)OCC)C2(c3ccccc3)N(O1)c1ccccc1C2(C)C (stereo unspecified)
inactive: [12]; at 1.2 µM -3% | [12]; at 3.7 µM -2% | [12]; at 11.0 µM 0% | [12]; at 33.0 µM 3% | [13]; at 1.2 µM -2% | [13]; at 3.7 µM -5% | [13]; at 11.0 µM -4% | [13]; at 33.0 µM -1% | [13]; at 100.0 µM 54% | [14]; at 1.2 µM -6% | [14]; at 3.7 µM -7% | [14]; at 11.0 µM -5% | [14]; at 33.0 µM -6% | [14]; at 100.0 µM 15% | [15]; at 1.2 µM -1% | [15]; at 3.7 µM 0% | [15]; at 11.0 µM -1% | [15]; at 33.0 µM -3% | [16]; at 1.2 µM -1% | [16]; at 3.7 µM -2% | [16]; [17] 54% | [16]; at 11.0 µM -3% | [16]; at 33.0 µM -1% | [16]; [18] 54% | [16]; at 50.0 µM 63% | [16]; at 100.0 µM 67% | [1]; at 1.2 µM -3% | [1]; at 3.7 µM -3% | [1]; [17] 35% | [1]; at 11.0 µM -5% | [1]; at 33.0 µM -7% | [1]; [18] 35% | [1]; at 50.0 µM 27.5% | [2]; at 1.2 µM 0% | [2]; at 3.7 µM -4% | [2]; at 11.0 µM -3% | [2]; at 33.0 µM -8% | [2]; at 100.0 µM 62% | [4]; at 1.2 µM -4% | [4]; at 3.7 µM -2% | [4]; at 11.0 µM -4% | [4]; at 33.0 µM -5% | [5]; [17] 6% | [5]; [18] 6% | [5]; at 50.0 µM 43.3% | [6]; at 1.2 µM -6% | [6]; at 3.7 µM -5% | [6]; [17] 31% | [6]; at 11.0 µM 8% | [6]; at 33.0 µM 13% | [6]; [18] 31% | [6]; at 50.0 µM 44.4% | [7]; at 1.2 µM -2% | [7]; at 3.7 µM -3% | [7]; at 11.0 µM -2% | [7]; at 33.0 µM 0% | [8]; at 1.2 µM -3% | [8]; at 3.7 µM -6% | [8]; at 11.0 µM -5% | [8]; at 33.0 µM -3% | [9]; at 1.2 µM -5% | [9]; at 3.7 µM -5% | [9]; at 11.0 µM -6% | [9]; at 33.0 µM -2% | [10]; [17] 32% | [10]; [18] 32% | [10]; at 50.0 µM 15.4% | [11]; at 1.2 µM -4% | [11]; at 3.7 µM -11% | [11]; at 11.0 µM -12% | [11]; at 33.0 µM -4% | [11]; at 100.0 µM 68%
active: [12]; at 100.0 µM 71% | [15]; at 100.0 µM 78% | [1]; at 100.0 µM 74% | [3]; [17] 71% | [3]; [18] 71% | [3]; at 50.0 µM 79.8% | [4]; at 100.0 µM 79% | [6]; at 100.0 µM 77% | [7]; at 100.0 µM 75% | [8]; at 100.0 µM 80% | [9]; at 100.0 µM 81%

Source: PubChem BioAssay (NCI)
